Bioassay records: PubChem BioAssay, several laboratories
BoNT-F LC inh = blocks Botulinum neurotoxin F light chain protease | 360,000 compounds, 0.22% hits | Multiplex microsphere protease cleavage assay, flow cytometry | inhibition, % at 10 µM | AID 588497; in the data active = inhibition above about 35%, passing the limit was not always enough; inconclusive = no clear call, values can overlap the other calls; also: plate controls were buffer without enzyme for full effect and enzyme alone for no effect
BH1578 lux ind = inducers of Vibrio cholerae quorum light production without autoinducers; V. cholerae BH1578 lux reporter, luminescence, 6 h; activation, % at 18.7 µM; 350,000 compounds, 0.16% hits; in the data active = activation mostly above about 9.7%, no sharp cut-off; inconclusive = no clear call, values can overlap the other calls; inactive = mostly below about 3.7%
BoNT A protease = blocks Botulinum neurotoxin A light chain protease. multiplex microsphere protease substrate cleavage, flow cytometry. inhibition, % at 10 µM. 360,000 compounds, 0.17% hits; also: plate controls were buffer without enzyme for full effect and enzyme alone for no effect
MazEF act = activators of E. coli MazEF toxin-antitoxin RNase; P0AE70; 350,000 compounds, 0.32% hits; FAM/BHQ RNA-DNA oligo cleavage fluorescence, 5 h; activation, % at 20 µM; in the data active = activation above about 50%
Target sequence (P0AE70 whole entry, looked up): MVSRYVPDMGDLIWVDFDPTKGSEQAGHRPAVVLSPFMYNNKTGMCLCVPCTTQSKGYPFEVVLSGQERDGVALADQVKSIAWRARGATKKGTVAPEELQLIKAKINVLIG
Bead autofluor = counter-screen for toxin protease inhibitors: compound fluorescence; 360,000 compounds, 3.1% hits; fluorescence intensity (test concentration not listed); compound autofluorescence counterscreen, microsphere flow cytometry; hits give high values; AID 624483; in the data active = fluorescence intensity above about 16000; inconclusive = no clear call, values can overlap the other calls
Anthrax LF inh2 = blocks Bacillus anthracis lethal factor protease. P15917. multiplex microsphere protease cleavage assay, LF. inhibition, % at 10 µM. 360,000 compounds, 0.12% hits. AID 588501; also: plate controls were buffer without enzyme for full effect and enzyme alone for no effect
* marks the source's active call; other numbers are inactive results; i = inactive; ? = inconclusive; · = no result given. In the library only some 3.9% were active in any assay of this set; here they are far more common. Rule as the data show it, unless noted: active = inhibition above about 30%; inconclusive = no clear call, values can overlap the other calls; inactive = below that.

SMILES	BoNT-F LC inh	BH1578 lux ind	BoNT A protease	MazEF act	Bead autofluor	Anthrax LF inh2
O=C(NC1CCCC1)C(c1ccccn1)N(C(=O)c1csnn1)C1CC1 (centres undefined)	-7	-1	-2	-9	16748*	-2
O=C(C1=C(O)C(=O)N(CCc2ccccc2)C1c1ccncc1)c1cc2ccccc2o1 (centres undefined)	4	0	0	4	3673	5
Cc1ccccc1N=Nc1c(O)[nH]c2ccccc12	-5	1	0	482*	5770	9
O=C(Cc1noc2ccccc12)Nc1ccc2ccccc2c1	-1	i	1	3	21952*	-3
COc1ccccc1OCC(=O)Nc1ccc(C(N)=O)cc1	-2	i	-2	-10	21458*	-1
C=CCn1c(SCC(=O)Nc2ccc(C(=O)OCC)cc2)nnc1-c1cccs1	6	i	-1	6	3726	2
CC1=C(C(=O)Nc2ccccc2C)C2(CCCC2)C(C(N)=O)C(=O)N1 (centres undefined)	-5	2	0	5	19911*	2
COc1cccc(NC(=O)CSCC(=O)Nc2ccccc2)c1	3	0	1	10	2668	-2
CCc1nnc2n1N=C(c1ccc([N+](=O)[O-])cc1)CS2	?	-1	1	4	4095	7
CC(C)CCN1C(=O)CCC1(C)C(=O)NC1CCCCCCC1 (centres undefined)	-1	0	0	6	23125*	-1
CN(CC(=O)N1CCN(Cc2ccccc2)CC1)C(=O)Cc1ccc(Cl)c(Cl)c1	-8	-2	0	1	4150	-8
CN(C)c1cccc(CNC(=O)c2csc([C@H]3C[C@H](O)[C@@H](CO)O3)n2)c1	4	-1	0	·	3636	-4
O=C(O)c1cccc(S(=O)(=O)Nc2ccc3c(c2)OCO3)c1	2	i	?	4	21051*	0
O=C(NCc1cccnc1)c1cc2ccccc2oc1=O	1	0	1	2	22899*	-1
CCCc1cc(C(N)=O)c(NC(=O)c2ccoc2C)s1	-12	2	-8	12	23003*	-1
CC(C)(C)c1ccc(CC(=O)N2CCC2(C)C(=O)NS(=O)(=O)c2ccc(Cl)s2)cc1 (centres undefined)	-7	i	-1	·	3918	-3
O=C1CC(c2ccccc2)CN1C(=O)c1cccnc1 (centres undefined)	1	-1	0	6	4483	-3
O=C(COC(=O)c1nc(-c2ccccc2)n(-c2cccc(C(F)(F)F)c2)n1)NCc1cccs1	6	i	0	-1	1976	-2
Cc1noc(C)c1COc1ccccc1C(=O)N(C)Cc1ccco1	-1	2	-2	5	7934	-12
CSc1nc(N)nc(SCC(=O)c2ccccc2)c1C#N	-11	1	-1	38	3015	-1
NC(=O)c1ccccc1NC(=O)Nc1cccc(Cl)c1	-6	i	-1	-5	20064*	1
Cc1cc(C)c(-c2cc(C(F)(F)F)no2)c(=O)[nH]1	-5	0	?	-4	17034*	0
O=C(c1cnn2c(C(F)F)cc(-c3ccccc3)nc12)N1CCCCC1c1cccnc1 (centres undefined)	-2	i	0	1	4576	-1
CN(C)CCCn1c(-c2ccccc2)nc(=S)c2c1CCCC2	-32	-3	?	-2	19594*	-14
Cc1ncc(S(=O)(=O)c2ccccc2)c(-c2ccccc2)n1	-2	·	0	-4	3353	-5
SMILES	BoNT-F LC inh	BH1578 lux ind	BoNT A protease	MazEF act	Bead autofluor	Anthrax LF inh2
O=C(CSc1nnc(NC2CC2)s1)c1ccc[nH]1	7	·	0	10	4177	8
Cc1cccc(C)c1OCC(=O)NCc1nnc(SCC(=O)NC2CCCCC2)n1C	-5	4	?	4	22773*	-5
COc1cccc(N/C(SC)=C(/C#N)C(=O)NCc2cccs2)c1	-6	-1	-1	1	3486	-4
N#Cc1ccc(COC(=O)c2ccc3c(=O)[nH]c(CN4CCOCC4)nc3c2)cc1	0	-5	0	-1	23349*	0
CN=C1SC(CC(=O)Nc2ccc(N3CCOCC3)cc2)C(=O)N1C (centres undefined)	-8	2	?	5	25216*	-1
CCCCOc1ccc(-c2ncc(N)cn2)cc1	5	-1	-1	-2	3821	12
CCOc1cc(NC(=S)Nc2cccc(OC)c2)c(OCC)cc1NC(=O)C1CC1	-3	4	-1	9	23099*	-2
CCOc1cc(CNn2cnnc2)ccc1OCC(=O)NC1CCCCC1	-6	1	-5	-5	21782*	-2
COc1ccc(S(=O)(=O)Nc2cccc(Cl)c2)cc1OC	-4	-11	-2	0	20245*	1
CCCn1c(Nc2nc3ccccc3n2C)nc2ccccc21	28	0	3	1	10831	0
Cn1nc(C(C)(C)C)cc1C(=O)N1CCCCC1c1cc(C(=O)N2CCOCC2)no1 (centres undefined)	-2	0	0	·	3699	-3
CC(Sc1nc2ccccc2c(=O)n1CCc1ccc(S(N)(=O)=O)cc1)C(=O)NC(N)=O (centres undefined)	-5	0	0	4	6039	2
O=C(c1ccc(S(=O)(=O)N2CCCC2)cc1)N1CCCc2ccccc21	1	i	1	1	3630	1
CN1C(=O)NC(=O)C2(Cc3ccccc3N3CCOCC32)C1=O (centres undefined)	-6	i	?	5	17659*	3
COc1ccc(Cc2nc(-c3ccccc3)no2)cc1	-4	-1	-2	-2	21271*	-2
CC(C)n1nc(C(=O)Nc2nnc(SCc3c(Cl)cccc3Cl)s2)c2ccccc2c1=O	13	-3	10	-12	19535*	0
CCOC(=O)c1c(NC(=O)COC(=O)c2nc(Cl)ccc2Cl)sc(C(=O)NC)c1C	·	0	·	-3	·	·
Cc1ccccc1N1C(=O)[C@@H]2Cc3ccccc3CN2C1=O	6	i	?	3	19296*	-6
O=C(Cn1nnc(-c2ccc(S(=O)(=O)N3CCCC3)cc2)n1)NCC1CCCO1 (centres undefined)	-3	-2	-1	-4	22963*	1
O=C(c1ccc(S(=O)(=O)N2CCOCC2)cc1)N1CCCc2ccccc21	-3	i	-2	-5	17398*	2
CCOC(=O)[C@]12CCC=C1N(Cc1ccc3c(c1)OCO3)C(=O)[C@H](CC(=O)NCCC(C)C)C2	2	·	0	·	6092	-4
Cc1cccc(-n2nc3c(c2NC(=O)c2ccco2)CSC3)c1C	2	0	0	5	20718*	-3
